In the library only some 6.8% were active in any assay of this set; here they are far more common.
C diff HTS = blocks growth of Clostridium difficile | Clostridium difficile clinical isolate growth, OD600, 24 h; stronger effect = lower value | growth activity, negative = inhibition, % at 16 µg/mL (by protocol) | hit rate 0.25% among 86,000 | AID 1259249;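 active means mean growth activity at or below -80% and every replicate also at or below -80%; inconclusive means mean at or below -80% but some replicate above -80%; inactive means mean growth activity above -80%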;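 further: 0% = DMSO wells and -100% = levofloxacin 16 µg/mL wells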
Pf Dd2 growth = inhibitors of Plasmodium falciparum Dd2 growth | P. falciparum Dd2 growth, SYBR Green, 72 h; stronger effect = lower value | activity change, % at 10 µM | hit rate 2.3% among 94,000 | AID 1159554; in the data active means activity change below about -80%; inconclusive means no clear call, values can overlap the other calls
T cruzi growth-1 = inhibitors of T. cruzi proliferation; T. cruzi beta-gal in NIH3T3, GalScreen luminescence, 90 h; hit rate 5.9% among 77,000; AID 624255; inhibition, % at 8.34 µM;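 active means mean inhibition above about 93%, with at least 55% of replicates each passing it, limit read from the data, passing the limit was not always enough; inconclusive means only one of those two conditions holds; inactive means neither condition holds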
T cruzi growth-2 = blocks T. cruzi growth in NIH3T3 host cells; AID 651739; inhibition, % at 8.35 µM; hit rate 72% among 5,600; T. cruzi beta-gal in NIH3T3, GalScreen luminescence, 90 h; shares compounds with T cruzi growth-1;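 active means mean replicate inhibition above about 95% and at least 55% of replicates individually reaching it, limit read from the data; inconclusive means only one of the two criteria is met; inactive means neither criterion is met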
T cruzi growth-3 = Trypanosoma cruzi proliferation inhibition. shares compounds with T cruzi growth-1. T. cruzi beta-gal in NIH3T3, GalScreen luminescence, 90 h. inhibition, % at 2.09 µM. hit rate 21% among 5,600. AID 651740;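 active means mean inhibition above about 95%, with at least 55% of replicates also reaching it, limit read from the data; inconclusive means meets just one of the two conditions; inactive means meets neither condition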;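 further: plate controls were neutral control median for no effect and positive control median for full effect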
NIH3T3 tox = kills mouse NIH/3T3 fibroblasts | NIH/3T3 viability, CellTiter-Glo ATP luminescence, 90 h | shares compounds with T cruzi growth-1 | hit rate 14% among 5,600 | AID 651742 | cytotoxicity (signal decrease), % at 8.35 µM;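 active means mean signal decrease across replicates above about 35% based on untreated-well scatter, with enough replicates individually passing, limit read from the data; inconclusive means no rule stated though some were filed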;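 further: 0% = median of neutral control wells and 100% = median of positive control wells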
NIH3T3 tox 2 = kills mouse NIH/3T3 fibroblasts. shares compounds with T cruzi growth-1. NIH/3T3 viability, CellTiter-Glo ATP luminescence, 90 h. inhibition, % at 24.9 µM. hit rate 56% among 5,600. AID 651744;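 active means mean loss of cell viability signal at or above a set limit, and enough replicates individually reaching it; inconclusive means meets only the mean limit or only the replicate share; inactive means meets neither condition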;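 further: 0% = median of neutral control wells and 100% = median of positive control wells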
* hit, by the source's call; ! = not confirmed by another sample.

For O=C(C[C@H]1CC[C@H](NC(=O)Nc2cc(F)ccc2F)[C@@H](CO)O1)NCCCN1CCOCC1 the results were C diff HTS -7 and Pf Dd2 growth 20.
COC(=O)[C@@H]1[C@@H](CO)[C@@H]2Cn3c(ccc(-c4cccc(F)c4)c3=O)[C@@H]2N1Cc1ccccn1 was read as C diff HTS -2, Pf Dd2 growth 4 and T cruzi growth-1 -8.
Screening C[C@H](CO)N1C[C@H](C)[C@H](CN(C)C)Oc2cc(C#Cc3cccc(F)c3)ccc2S1(=O)=O returned C diff HTS 7, Pf Dd2 growth -56 and T cruzi growth-1 -42.
`CCCC#Cc1cnc2c(c1)C(=O)N([C@@H](C)CO)C[C@@H](C)[C@@H](CN(C)Cc1ccc(F)cc1)O2` gave C diff HTS 10, Pf Dd2 growth -45 and T cruzi growth-1 72.
For COc1ccc(S(=O)(=O)N(C)C[C@H]2Oc3cc(C#CC4CCCCC4)ccc3S(=O)(=O)N([C@H](C)CO)C[C@H]2C)cc1 the results were Pf Dd2 growth -66 and T cruzi growth-1 55.
For COc1cccc(-c2ccc3c(c2)O[C@H](CN(C)C(=O)C2CCCCC2)[C@H](C)CN([C@@H](C)CO)S3(=O)=O)c1 the results were C diff HTS 1, Pf Dd2 growth -3, T cruzi growth-1 117*, T cruzi growth-2 103*, T cruzi growth-3 88, NIH3T3 tox 23 and NIH3T3 tox 2 89*.
`C[C@H]1CN([C@@H](C)CO)C(=O)c2ccccc2-c2ccccc2CO[C@@H]1CN(C)S(=O)(=O)c1cccc(C#N)c1` gave C diff HTS -6, Pf Dd2 growth -44 and T cruzi growth-1 47.
Screening O=C(C[C@@H]1CC[C@H]2[C@@H](COC[C@@H](O)CN2C(=O)Nc2ccc(Cl)cc2)O1)NCCc1ccncc1 returned C diff HTS 30, Pf Dd2 growth -2 and T cruzi growth-1 71.
`COc1ccc(C#Cc2cnc3c(c2)C(=O)N([C@H](C)CO)C[C@H](C)[C@H](CN(C)C(C)=O)O3)cc1` gave C diff HTS 5, Pf Dd2 growth -5, T cruzi growth-1 110*, T cruzi growth-2 90, T cruzi growth-3 -18, NIH3T3 tox 21 and NIH3T3 tox 2 34*.
`COc1ccc2c3c([nH]c2c1)[C@@H](CO)N(C(=O)Nc1ccc(F)cc1)CC31CN(Cc2ccc(F)cc2)C1` gave C diff HTS 2 and Pf Dd2 growth -67.
CCC(=O)N1CC[C@@H]2[C@H]1c1cc(-c3cccc(F)c3)ccc1N(C)[C@@H]2CO was read as C diff HTS -11, Pf Dd2 growth 11 and T cruzi growth-1 90.
Screening CCCC#Cc1ccc([C@H]2[C@@H](CO)N3CCCCN(C(=O)c4ccc5c(c4)OCO5)C[C@H]23)cc1 returned C diff HTS 5, Pf Dd2 growth -39, T cruzi growth-1 117*, T cruzi growth-2 104*, T cruzi growth-3 79, NIH3T3 tox 51* and NIH3T3 tox 2 103*.
COc1cccc(NC(=O)N(C)C[C@@H]2Oc3cc(-c4ccccc4OC)ccc3S(=O)(=O)N([C@H](C)CO)C[C@H]2C)c1 was read as C diff HTS -7 and Pf Dd2 growth -18.
`Cc1ccc(-c2cnc3c(c2)C(=O)N([C@H](C)CO)C[C@H](C)[C@@H](CN(C)Cc2ccccc2F)O3)cc1` gave C diff HTS 4, Pf Dd2 growth -22, T cruzi growth-1 109*!, T cruzi growth-2 108*, T cruzi growth-3 60, NIH3T3 tox 5 and NIH3T3 tox 2 69*.
CC(=O)N1CCCCN2[C@H](CO)[C@H](c3ccc(-c4cccc(C(=O)N(C)C)c4)cc3)[C@@H]2C1 was read as C diff HTS -3, Pf Dd2 growth 19 and T cruzi growth-1 60.
O=C(C[C@H]1CC[C@@H](NC(=O)c2ccncc2)[C@H](CO)O1)NCCc1ccncc1 was read as C diff HTS -3 and Pf Dd2 growth 6.
C[C@H]1CN([C@@H](C)CO)C(=O)c2cc(-c3ccccc3)cnc2O[C@H]1CN(C)Cc1ccccn1 was read as C diff HTS 1, Pf Dd2 growth -31 and T cruzi growth-1 88.
For C[C@H](CO)N1C[C@H](C)[C@H](CN(C)C(=O)Nc2ccc3c(c2)OCO3)OCCCC[C@H](C)Oc2ccc(NC(=O)c3ccncc3)cc2C1=O the results were C diff HTS -2, Pf Dd2 growth 3 and T cruzi growth-1 38.
COc1cccc(C(=O)Nc2ccc3c(c2)OC[C@@H](C)N(CCc2ccccc2)C[C@@H](C)[C@H](OC)CN(C)C3=O)c1 was read as Pf Dd2 growth -37, T cruzi growth-1 118*, T cruzi growth-2 103*, T cruzi growth-3 77, NIH3T3 tox 10 and NIH3T3 tox 2 -5.
Screening C[C@H]1CN([C@@H](C)CO)C(=O)CCCn2nncc2CO[C@H]1CN(C)C(=O)Nc1ccc2c(c1)OCCO2 returned C diff HTS 4, Pf Dd2 growth -5 and T cruzi growth-1 2.
`CN1C(=O)c2cc(NC(=O)c3cccc(Cl)c3)ccc2OC[C@@H]2O[C@H](CC(=O)NC3CCCCC3)CC[C@@H]21` gave C diff HTS -5, Pf Dd2 growth -45, T cruzi growth-1 100*, T cruzi growth-2 99*, T cruzi growth-3 60, NIH3T3 tox 18 and NIH3T3 tox 2 60*.
`CO[C@@H]1CC[C@H]2CCN(C)C(=O)[C@H](C)[C@H](OC)CN(C)C(=O)c3cc(C#N)ccc3OC[C@@H]1O2` gave Pf Dd2 growth 18 and T cruzi growth-1 -7.
Screening COCC(=O)NC[C@H]1[C@@H](c2ccccc2)[C@H](CO)N1C(C)=O returned C diff HTS -3, Pf Dd2 growth 6 and T cruzi growth-1 62.
For C[C@H](CO)N1C[C@H](C)[C@H](CN(C)C)Oc2cc(-c3ccccc3F)ccc2S1(=O)=O the results were C diff HTS 4, Pf Dd2 growth -6, T cruzi growth-1 inconclusive, T cruzi growth-2 19, T cruzi growth-3 9, NIH3T3 tox 6 and NIH3T3 tox 2 50*.
For C[C@H](CO)N1C[C@H](C)[C@H](CN(C)Cc2ccc(Oc3ccccc3)cc2)Oc2ccc(NC(=O)Nc3ccc(F)cc3)cc2C1=O the results were C diff HTS 72, Pf Dd2 growth -13, T cruzi growth-1 109*, T cruzi growth-2 98*, T cruzi growth-3 62, NIH3T3 tox 24 and NIH3T3 tox 2 104*.
